Laboratory results: PubChem BioAssay AID431 (Sanford-Burnham Center for Chemical Genomics, 2006)
Hit rate of the full screen: of about 63,000 compounds, about 1,100 (1.7%) were called active. The sample holds actives, similar compounds and a random draw of the others, so the mix is not that of the screen. Entries with a potency or affinity are not part of this list. A number with no mark means an inactive call.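 The calls were made as follows: active = compounds whose percent cytotoxicity in the single-dose primary screen, scaled between solvent and toxic-drug controls, exceeds 50; inactive = the rest.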

Assay: cytotoxicity in KRAS-transformed pancreatic duct cells, primary screen, cell-based, fluorescence, HTS (AID 431);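 also: 0% = DMSO solvent wells and 100% = doxorubicin-treated wells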
Details: HPDE-C7K KRASV12 cells, Alamar Blue viability, 48 h; at 10 µM; active compounds read high
In the case of `COc1ccc(CCNC(=O)C2CCN(S(=O)(=O)c3cc(OC)ccc3OC)CC2)cc1`, the cytotoxicity is reported as 2.3%.
Work on `COc1ccc(C2CC(=O)c3cnc(N4CCN(Cc5ccccc5)CC4)nc3C2)cc1` (configuration not stated) yielded a cytotoxicity of 4.1%.
Work on `CCOC(=O)c1[nH]c(C)c(C(=O)NCCN2CCOCC2)c1C` yielded a cytotoxicity of 8.4%.
With `COc1ccc(-c2cc(-c3c(O)c(OC)c4occc4c3OC)[nH]n2)cc1OC` the cytotoxicity was 36.2%.
With `CCOC(=O)N1CCN(C(=O)CSc2nnc(-c3cccs3)o2)CC1` the cytotoxicity was 4.2%.
`O=C(Nc1ccc2c(c1)oc1ccccc12)c1ccncc1` showed a cytotoxicity of 7.8%.
For `O=C(Nc1ccc(N2CCOCC2)cc1)Nc1ccc2nc(-c3ccco3)c(-c3ccco3)nc2c1`, the cytotoxicity was 80.3% (active).
With `CSc1nc(N)nc(SCC(=O)c2ccc(C)cc2)c1C#N` the cytotoxicity was -1%.
For `CC(C)CC(=O)Nc1ccccc1N1CCCC1`, the cytotoxicity was -13.9%.
`CCOC(=O)c1ccc(NC(=O)CCc2nc(-c3cccc(C)c3)no2)cc1` showed a cytotoxicity of 1%.
For `Cc1ccccc1C(=O)N1CCN(c2ccc(NC(=O)c3ccco3)cc2Cl)CC1`, the cytotoxicity was 14.5%.
With `Cc1nnc(C)n1/N=C/c1cc(Br)cc(Br)c1O` the cytotoxicity was 86.5% (active).
In the case of `CCCCS(=O)(=O)/C=C\C=C/S(=O)(=O)CCCC`, the cytotoxicity is reported as 112% (active).
With `Cc1ccccc1OCC(O)Cn1c(N2CCN(c3ccccc3)CC2)nc2c1c(=O)[nH]c(=O)n2C` (configuration not stated) the cytotoxicity was 78.8% (active).
For `CCC(c1nnnn1C1CCCC1)N(Cc1cccs1)Cc1cc2cc(C)ccc2[nH]c1=O` (configuration not stated), the cytotoxicity was 68.3% (active).
`Cc1nc(SCC#N)c2c3c(sc2n1)CCC3` gave a cytotoxicity of -15.5%.
For `O=C(c1ccc(F)cc1)c1ccc(N2CCCC2)cc1`, the cytotoxicity was -11%.
With `Cc1cc2c(N=O)c(NO)ccc2[nH]1` the cytotoxicity was 79.2% (active).
For `Cc1ccc2c(COn3nnc4ccc(S(=O)(=O)N(C)C)cc43)cc(=O)oc2c1C`, the cytotoxicity was 2.9%.
In the case of `O=C(Nc1cccnc1)C1CCCN(S(=O)(=O)c2cccc3nsnc23)C1` (configuration not stated), the cytotoxicity is reported as -2.5%.
`CC(=O)N1CCc2ccc(C(=O)CN3CCN(c4cccc(C)c4C)CC3)cc21` showed a cytotoxicity of -16.3%.
Work on `CCC(=O)Nc1ccc(NC(=O)c2ccco2)cc1` yielded a cytotoxicity of -4%.
Work on `O=C1CC(c2ccccc2)CC2=C1CN(C1CCCCC1)CN2` (configuration not stated) yielded a cytotoxicity of 22%.
`CN1C(=O)NC(NC(=O)c2cccs2)(C(F)(F)F)C1=O` (configuration not stated) showed a cytotoxicity of -12.1%.
Molecule `COCCCNc1oc(COc2ccc(Cl)cc2Cl)nc1C#N` has a cytotoxicity of 18.7%.
For `CCC1CCCCN1S(=O)(=O)c1ccc(C(=O)Nc2nnc(-c3ccccc3Cl)o2)cc1` (configuration not stated), the cytotoxicity was 76.1% (active).
In the case of `Cc1ccc(-c2cc(-c3ccc(Cl)cc3)c(C#N)c(N)n2)o1`, the cytotoxicity is reported as 74.2% (active).
`COc1ccc(C(=O)CSc2nnc(-c3ccoc3C)n2CC2CCCO2)cc1` (configuration not stated) showed a cytotoxicity of -33%.
In the case of `O=C(c1cc(-c2ccccc2)nc2ccccc12)N1CCN(c2ccccn2)CC1`, the cytotoxicity is reported as 27.1%.
With `Cc1cc(NC(=O)CSc2nnc3c(C)cc4cc(C)c(C)cc4n23)no1` the cytotoxicity was 10.3%.
`C/C(=C\C(=O)c1ccc(C)cc1)Nc1cccc(O)c1` showed a cytotoxicity of -15.4%.
For `CSc1nc(-c2ccco2)cc(-c2ccccc2)c1C#N`, the cytotoxicity was 45%.
In the case of `Cc1ccc(Cl)cc1N1CCN(C(=O)c2cc3c(=O)n(C)c4ccccc4c3n2C)CC1`, the cytotoxicity is reported as 38.6%.
`COc1ccc(C(=O)N2CCc3cc(OC)c(OC)cc3C2)cc1OC` showed a cytotoxicity of -3.5%.
Work on `Cc1ccc2[nH]c3c(N4CCN(Cc5ccc6c(c5)OCO6)CC4)ncnc3c2c1` yielded a cytotoxicity of 34.4%.
In the case of `O=C(CSc1nnc(NCc2ccccc2)s1)c1ccco1`, the cytotoxicity is reported as -6.2%.
With `CCc1nnc(NC(=O)c2ccc(S(=O)(=O)N3CCCCC3C)cc2)s1` (configuration not stated) the cytotoxicity was -7.7%.
With `CC(C)CCn1c(SCC(N)=O)nc2c1c(=O)n(C)c(=O)n2C` the cytotoxicity was -10.1%.
`Cc1onc(-c2c(F)cccc2Cl)c1C(=O)NCCc1ccc(S(N)(=O)=O)cc1` gave a cytotoxicity of -7.2%.
With `COc1ccccc1-n1c(SC)nc(O)cc1=O` the cytotoxicity was 6.5%.
Work on `COC(=O)Cc1cc(=O)n(-c2ccccc2)[nH]1` yielded a cytotoxicity of -4.1%.
`CCOC(=O)N1CCN(S(=O)(=O)c2cc(Cl)ccc2Cl)CC1` gave a cytotoxicity of -7.3%.
`Cc1c(S(=O)(=O)N2CCN(c3cccc(C(F)(F)F)c3)CC2)c(=O)n(C)c(=O)n1C` gave a cytotoxicity of 5.8%.
Molecule `Cc1nc2cc(-c3cccc(F)c3)nn2c(C)c1CCC(=O)N1CCN(c2ccccn2)CC1` has a cytotoxicity of -4.7%.
With `O=C(O)CCS(=O)(=O)Cc1ccccc1F` the cytotoxicity was 1.1%.
For `CCCCC(=O)O[C@]1(C(=O)CO)CC[C@H]2[C@@H]3CCC4=CC(=O)CC[C@]4(C)[C@H]3[C@@H](O)C[C@@]21C`, the cytotoxicity was -3.2%.
With `N#CCc1ccc(NS(=O)(=O)c2ccc(N3CCCC3=O)cc2)cc1` the cytotoxicity was -0.7%.
